Test results as given in PubChem BioAssay AID1159580 (chemical genetic matrix, 2015).
Several values for one entry are separate records, joined by “and”; a condition that tells them apart may be missing. Identical values can stand only once. In all, about 5,500 compounds went through this assay and about 2,000 (36%) were called active. Another 18% or so got no clear call; they are omitted. No stated cut-off is given here; in the data, active means normalized growth mostly below about 0.91 (no sharp cut-off); inconclusive means no clear call, values can overlap the other calls; inactive means mostly above about 0.92. Some of the results follow.

Assay: chemical genetic growth profiling, strain panel (AID 1159580);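 further: tested at 20 µM; growth read once vehicle control cultures reached saturation at 30 °C; 1 = growth at the plate median or of vehicle wells; lower values mean less growth of the strain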
Settings: S. cerevisiae deletion strains, growth OD

Measured: normalized growth

Oc1c(Cl)c(Cl)c(Cl)c(Cl)c1Cl
active: locus YAL013W, strain DEP1, active compounds read low 0.885 | locus YBR021W, strain FUR4, active compounds read low 0.636 | locus YBR229C, strain ROT2, active compounds read low 0.845 | locus YCL029C, strain bik1, active compounds read low 0.672 | locus YDL035C, strain GPR1, active compounds read low 0.834 | locus YDL074C, strain BRE1, active compounds read low 0.704 | locus YDL101C, strain DUN1, active compounds read low 0.885 | locus YDL134C, strain PPH21, active compounds read low 0.816 | locus YDL185W, strain tfp1, active compounds read low 0.176 | locus YDL192W, strain arf1, active compounds read low 0.811 | locus YDR101C, strain arx1, active compounds read low 0.758 | locus YDR150W, strain NUM1, active compounds read low 0.786 | locus YDR162C, strain NBP2, active compounds read low 0.607 | locus YDR318W, strain mcm21, active compounds read low 0.686 | locus YDR388W, active compounds read low 0.763 | locus YDR502C, strain sam2, active compounds read low 0.73 | locus YEL061C, strain CIN8, active compounds read low 0.819 | locus YER110C, active compounds read low 0.383 | locus YER155C, strain BEM2, active compounds read low 0.669 | locus YER167W, strain BCK2, active compounds read low 0.659 | locus YGL078C, strain dbp3, active compounds read low 0.759 | locus YGL086W, strain mad1, active compounds read low 0.772 | locus YGL248W, strain PDE1, active compounds read low 0.818 | locus YGR078C, strain PAC10, active compounds read low 0.745 | locus YGR135W, strain pre9, active compounds read low 0.732 | locus YGR229C, strain SMI1, active compounds read low 0.594 | locus YGR252W, strain gcn5, active compounds read low 0.637 | locus YHR030C, strain SLT2, active compounds read low 0.792 and 0.128 | locus YHR079C, strain IRE1 (second series), active compounds read low 0.659 | locus YHR079C, strain IRE1, active compounds read low 0.111 | locus YHR094C, strain hxt1, active compounds read low 0.75 | locus YHR129C, strain ARP1, active compounds read low 0.775 | locus YHR200W, strain rpn10, active compounds read low 0.755 | locus YIL066C, strain RNR3, active compounds read low 0.71 | locus YIL125W, strain kgd1, active compounds read low 0.463 | locus YIR030C, strain dcg1, active compounds read low 0.688 | locus YJL095W, strain BCK1, active compounds read low 0.635 and 0.181 | locus YJL134W, strain LCB3, active compounds read low 0.835 | locus YJL168C, strain set2, active compounds read low 0.757 | locus YJL187C, strain SWE1 (second series), active compounds read low 0.818 | locus YJR043C, strain POL32, active compounds read low 0.716 | locus YJR066W, strain TOR1, active compounds read low 0.00405 | locus YJR075W, strain HOC1, active compounds read low 0.71 | locus YKL009W, strain mrt4, active compounds read low 0.569 | locus YKL068W, active compounds read low 0.759 | locus YKL085W, strain MDH1 (second series), active compounds read low 0.647 | locus YKL085W, strain MDH1, active compounds read low 0.647
inactive: locus YIL073C, strain SPO22, active compounds read low 0.801
